Measurements published in the OligoGym collection.

molecular target: YAP1; assay: pooled miR-30 sensor sort-seq; sequence = guide strand; details: shRNA
Also: reference of the scale not given here.

Row | Sequence | sensor-assay potency score (higher = more potent)
1 | ATCTTTTTCTGTATTAGCCTGA | 0.428
2 | TGTTGTTGTCTGATCGATGTGA | 0.751
3 | TACATTAACAGCAGCAATGGAC | -0.672
4 | TTTGGTTGATAGTATCACCTGT | 0.841
5 | TTGAACAAACTAAATGCTGTGA | 0.444
6 | TTAAGAAGTATCTCTGACCAGA | 0.035
7 | TTGGTTGATAGTATCACCTGTA | 0.588
8 | TGTTGAACAAACTAAATGCTGT | 0.164
9 | TTAAGGAAAGGATCTGAGCTAT | -0.559
10 | TAAAGTATCTTGCTGGACGTTT | -0.0595
11 | TTAGCCTGAAAACTGCAACTGG | -0.22
12 | TGCTGTGACATGAAGCATCTGA | 0.636

molecular target: YARS; assay: as above; details: shRNA

Row | Sequence | sensor-assay potency score (higher = more potent)
13 | TTTTAAATACTCTTCATCCAAA | -1.12
14 | TCGTAGGATCACAAACTCGGAC | -0.717
15 | TATAGAAGCACACAGAAGCATG | -1.29
16 | TTCTCATAGTAACTGACTCGGA | -0.794
17 | TTTTGCTGCCTGTTAATCCTGG | -0.733
18 | TTCTCGAAGACTTTCTTCTTGG | -0.635
19 | TTCTTCACATCCTCCTTCCGAT | -0.429
20 | ATCTTCTCTACATACAGGCTGT | -0.695
21 | TTGAATAGCCAAGTGCAGGGAG | 0.352
22 | TACACATCTAGTGTGTACTCTT | -0.195
